From PubChem BioAssay (Tox21)
A number with no mark means an inactive call. Records with an inconclusive call do not appear. A call without a number means that no potency is given here. Activity calls are given as the source filed them. Unless noted, the call rests on the fitted dose curve; in most records, active means well fitted curve in the direction sought with a large enough effect in the repeat runs; inconclusive means weak or mixed curves; inactive means no such curve, though single readings can be large; an effect the other way counts as inactive or inconclusive.

Legend:
[1] = A CellTox Green Cytotoxicity Assay to monitor cytotoxicity in HepG2 cells - 8 hour (AID 1224890); further: nearly all actives have a fitted effect of over 45% in size
How it was run: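 Cytotoxicity was tracked as dead-cell DNA fluorescence in HepG2 cells treated with test compounds at 37 C; each time-point value comes from one kinetic series spanning 0, 8, 16, 24, 32 and 40 h.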

[2] = qHTS assay to identify small molecule antagonists of the estrogen receptor alpha (ER-alpha) signaling pathway using the BG1 cell line in the presence of 0.1 nM 17-beta-estradiol - cell viability counter screen (AID 1259241); further: nearly all actives have a fitted effect of over 40% in size
How it was run: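 Following 5 days in phenol red-free medium with charcoal-stripped serum, VM7Luc4E2 cells received test compounds alongside 0.1 nM 17beta-estradiol (final) at 37C for 22 hr. Live cells were then quantified via protease-substrate fluorescence.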

[3] = qHTS assay to identify small molecule antagonists of the androgen receptor (AR) signaling pathway using the MDA cell line in the presence of 0.5 nM R1881 - cell viability counter screen (AID 1259242); further: nearly all actives have a fitted effect of over 45% in size
How it was run: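 Cells seeded at 3,000/well and allowed 5 hr at 37C, 0% CO2 before compound transfer and R1881 (0.5 nM final) addition; 16 hr later, live-cell protease fluorescence indicated cytotoxicity.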

[4] = biological target: Estrogen receptor (Homo sapiens) (UniProt P03372); test: qHTS assay to identify small molecule antagonists of the estrogen receptor alpha (ER-alpha) signaling pathway using the BG1 cell line in the presence of 0.1 nM 17-beta-estradiol (AID 1259244); further: nearly all actives have a fitted effect of over 50% in size
Estrogen receptor (Homo sapiens), sequence (P03372 whole entry, looked up): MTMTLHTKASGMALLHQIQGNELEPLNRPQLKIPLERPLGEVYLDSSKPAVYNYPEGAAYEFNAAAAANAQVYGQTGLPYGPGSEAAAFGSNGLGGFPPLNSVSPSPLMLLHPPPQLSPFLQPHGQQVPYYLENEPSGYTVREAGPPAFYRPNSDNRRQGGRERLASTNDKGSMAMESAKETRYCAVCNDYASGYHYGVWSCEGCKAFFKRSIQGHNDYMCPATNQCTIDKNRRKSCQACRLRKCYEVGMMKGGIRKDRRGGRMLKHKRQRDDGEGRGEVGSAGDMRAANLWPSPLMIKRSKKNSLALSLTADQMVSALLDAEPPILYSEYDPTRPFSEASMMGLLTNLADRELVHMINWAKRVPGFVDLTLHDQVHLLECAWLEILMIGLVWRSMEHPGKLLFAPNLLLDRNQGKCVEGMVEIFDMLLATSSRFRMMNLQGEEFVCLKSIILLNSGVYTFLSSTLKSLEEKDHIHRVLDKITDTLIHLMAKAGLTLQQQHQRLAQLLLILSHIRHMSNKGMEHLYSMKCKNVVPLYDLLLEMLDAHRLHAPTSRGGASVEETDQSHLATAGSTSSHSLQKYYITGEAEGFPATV
How it was run: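 Luciferase signal from VM7Luc4E2 ERE-reporter cells, co-dosed with test compound and 0.1 nM final 17beta-estradiol for 22 h, read with ONE-Glo.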

[5] = qHTS assay to identify small molecule HDAC inhibitors (AID 1259364); further: potency means the concentration at half of the fitted maximal effect;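 further: wild-type HCT-116 cells with endogenous class I/II HDAC activity; nearly all actives have a fitted effect of over 45% in size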
How it was run: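 HCT-116 wt cells, 1,500/well, overnight attach. Compounds (DMSO) 2 h, 37 °C. HDAC-Glo I/II, 30 min RT. Luminescence.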

[6] = qHTS assay to identify small molecule HDAC inhibitors - cell viability counter screen (AID 1259365); further: series mostly up to about 92 µM; nearly all actives have a fitted effect of over 50% in size
How it was run: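 HCT-116 wild-type, overnight attachment; 2hr drug exposure, 37C; CellTiter-Glo luminescent ATP readout after 30min RT.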

[7] = qHTS assay to identify small molecule agonists of the sonic hedgehog signaling (Shh) pathway - cell viability counter screen (AID 1259366); further: nearly all actives have a fitted effect of over 50% in size
How it was run: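 Compounds in DMSO were pin-transferred onto 3T3 Gli1-Luc cells that had settled 4hr; plates then stood 24hr at 37C and 5% CO2. One hour before the end, CellTiter-Fluor was added and fluorescence recorded.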

[8] = qHTS assay to identify small molecule antagonists of the sonic hedgehog signaling (Shh) pathway - cell viability counter screen (AID 1259367); further: nearly all actives have a fitted effect of over 55% in size
How it was run: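 Cytotoxicity was assessed in parallel with Shh reporter activity by measuring live-cell protease fluorescence (CellTiter-Fluor) in NIH/3T3 cells stably carrying Gli1-Luc, treated with compound under conditioned medium stimulation for 23 hr plus 1 hr reagent incubation.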

[9] = qHTS assay to identify small molecule agonists of the sonic hedgehog signaling (Shh) pathway (AID 1259368; calls by dose curve;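 further: NIH/3T3-derived 3T3Gli1-Luc cells carrying a stable Gli1-driven firefly luciferase reporter; series mostly up to about 92 µM; nearly all actives have a fitted effect of over 15% in size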)
How it was run: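 Following a 24 hr incubation with DMSO-dissolved compounds at 37 C, 5% CO2, Gli1-Luc NIH/3T3-derived cells received luciferase reagent for 30 min at room temperature prior to luminescence measurement.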

[10] = qHTS assay to identify small molecule antagonists of the sonic hedgehog signaling (Shh) pathway (AID 1259369; calls by dose curve; further: nearly all actives have a fitted effect of over 45% in size)
How it was run: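 Read-out is luminescence from a firefly luciferase gene controlled by the Gli1 response element, in 3T3Gli1-Luc cells pre-incubated 4hr then exposed to compounds and conditioned medium for 24hr.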

[11] = qHTS assay to identify small molecule agonists of the androgen receptor (AR) signaling pathway in the presence of an antagonist - cell viability counter screen (AID 1259379);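 further: MDA-kb2 human breast cancer cells carrying an MMTV luciferase reporter; series mostly up to about 92 µM; nearly all actives have a fitted effect of over 25% in size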
How it was run: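 Each compound was tested at 15 concentrations on MDA-kb2 cells in the presence of 3.0uM nilutamide. Viability was measured by CellTiter-Fluor fluorescence after a 16 hr incubation at 37C in a CO2-free atmosphere.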

[12] = qHTS assay to identify small molecule agonists of the estrogen receptor beta (ER-beta) signaling pathway - cell viability counter screen (AID 1259380); further: nearly all actives have a fitted effect of over 30% in size
How it was run: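 Compounds dissolved in DMSO were pin-transferred onto ER-beta-UAS-bla HEK293T cells that had settled 6 hr, and exposure ran 16 hr at 37C. Following the reporter read, CellTiter-Glo luminescence after 30 min at room temperature indicated cytotoxicity.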

[13] = qHTS assay to identify small molecule antagonists of the estrogen receptor beta (ER-beta) signaling pathway - cell viability counter screen (AID 1259382); further: series mostly up to about 92 µM; nearly all actives have a fitted effect of over 55% in size
How it was run: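 CellTiter-Glo ATP luminescence measured after the LiveBLAzer read in the same wells; ER-beta-UAS-bla HEK293T cells, 16 hr compound treatment with 1nM 17-beta-estradiol agonist at 37C, 5% CO2.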

[14] = biological target: Estrogen receptor (Homo sapiens) (UniProt P03372); test: qHTS assay to identify small molecule agonists of the estrogen receptor alpha (ER-alpha) signaling pathway in the presence of an antagonist (AID 1259383; calls by dose curve; further: top concentration of the series differs between compounds; nearly all actives have a fitted effect of over 15% in size)
How it was run: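 Luminescent ERE-luciferase reporter, VM7Luc4E2 cells (endogenous ER-alpha); 10.0nM ICI-182,780 final; 15-point compound titration; 22hr at 37C; ONE-Glo, 30min RT.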

[15] = qHTS assay to identify small molecule agonists or antagonists of the thyroid stimulating hormone receptor (TSHR) signaling pathway - wild type cell line counter screen (AID 1259384; calls by dose curve)
How it was run: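 Wild-type HEK293 cells were plated 18 h at 37 C/5% CO2, pin-dosed with compound plus Ro20-1724 medium, held 30 min at room temperature, then given cAMP-d2 and anti-cAMP-cryptate; fluorescence was read after 1 h. Fifteen concentrations, triplicate.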

[16] = qHTS assay to identify small molecule phospholipidosis (PLD) inducers (AID 1259344; active means well fitted curve in the direction sought with a large enough effect; an effect the other way counts as inactive or inconclusive)
How it was run: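 Cells (HepG2, 900 per well) attach for 4 h, receive LipidTOX Red and compound together, incubate 24 h at 37 C, are fixed 30 min with paraformaldehyde/Hoechst, then imaged at one site per well.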

[17] = biological target: Estrogen receptor beta (Homo sapiens) (UniProt Q92731); test: qHTS assay to identify small molecule agonists of the estrogen receptor beta (ER-beta) signaling pathway (AID 1259377; active means well fitted activation curve with a large enough effect in the signal ratio in the repeat runs, not every such curve was filed as active; the % refers to the signal ratio)
Estrogen receptor beta (Homo sapiens), sequence (Q92731 whole entry, looked up): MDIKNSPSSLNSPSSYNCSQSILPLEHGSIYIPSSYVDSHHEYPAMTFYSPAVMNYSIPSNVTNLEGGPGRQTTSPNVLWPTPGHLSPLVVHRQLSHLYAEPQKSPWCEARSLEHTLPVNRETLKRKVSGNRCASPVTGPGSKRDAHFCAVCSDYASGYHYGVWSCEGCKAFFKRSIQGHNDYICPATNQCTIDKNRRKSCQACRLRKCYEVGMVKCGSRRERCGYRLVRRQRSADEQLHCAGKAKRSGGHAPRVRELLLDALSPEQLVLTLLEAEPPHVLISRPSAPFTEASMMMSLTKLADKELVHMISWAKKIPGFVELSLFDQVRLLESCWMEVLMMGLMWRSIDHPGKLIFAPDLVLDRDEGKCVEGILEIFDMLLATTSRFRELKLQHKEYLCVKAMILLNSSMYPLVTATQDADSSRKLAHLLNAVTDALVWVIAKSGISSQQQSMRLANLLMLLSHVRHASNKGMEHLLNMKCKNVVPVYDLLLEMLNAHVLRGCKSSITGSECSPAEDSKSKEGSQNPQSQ
How it was run: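 qHTS in ER-beta-UAS-bla HEK293T cells: 6 hr settling, then 16 hr compound at 37C, then LiveBLAzer substrate 2 h at RT before fluorescence reading.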

[18] = biological target: Estrogen receptor beta (Homo sapiens) (UniProt Q92731); test: qHTS assay to identify small molecule antagonists of the estrogen receptor beta (ER-beta) signaling pathway (AID 1259378; active means well fitted inhibition curve with a large enough effect in the signal ratio in the repeat runs, not every such curve was filed as active; the % refers to the signal ratio)
How it was run: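 ER-beta-UAS-bla HEK293T (GripTite) cells in 2% charcoal-stripped FBS medium were preincubated 6 hr at 37C, dosed with compound, then stimulated with 1 nM E2 (final) for 16 hr; beta-lactamase reporter read by B/G FRET fluorescence after 2 hr substrate loading.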

Row | SMILES | Potency [1] | outcome [2] | outcome [3] | outcome [4] | Potency [5] | outcome [6] | Potency [7] | outcome [8] | Potency [9] | Potency [10] | Potency [11] | Potency [12] | Potency [13] | Potency [14] | outcome [15] | Potency [16] | outcome [17] | Potency [18]
1 | c1ccc2cnncc2c1 | inactive | inactive | inactive | inactive | inactive | inactive | inactive | inactive | inactive | inactive | inactive | inactive | inactive | inactive | inactive | – | – | –
2 | COC(=O)C1=C(C)NC(C)=C(C(=O)OCC(C)=O)C1c1ccccc1[N+](=O)[O-] (stereo not given) | inactive | inactive | inactive | inactive | inactive | inactive | – | – | inactive | – | inactive | inactive | inactive | – | inactive | inactive | – | –
3 | CCC(=O)Nc1cccc(N)c1 | inactive | inactive | inactive | inactive | inactive | inactive | inactive | inactive | inactive | inactive | inactive | inactive | inactive | inactive | inactive | – | inactive | inactive
4 | CCOC(=O)Cn1c(=O)sc2cccc(Cl)c21 | inactive | inactive | inactive | inactive | inactive | inactive | inactive | inactive | inactive | – | inactive | – | inactive | inactive | inactive | – | inactive | inactive
5 | COc1ccc(COC=O)cc1 | inactive | inactive | inactive | inactive | inactive | inactive | inactive | inactive | inactive | inactive | inactive | inactive | inactive | inactive | inactive | – | inactive | inactive
6 | CC(=O)NC(Cc1ccccc1)C(=O)O (stereo not given) | inactive | inactive | inactive | inactive | – | inactive | inactive | inactive | inactive | inactive | inactive | inactive | inactive | – | inactive | inactive | – | –
7 | CCC(=O)/C=C/c1ccc(OC)cc1 | inactive | inactive | inactive | inactive | 24.3 µM (active) | inactive | inactive | inactive | inactive | inactive | inactive | inactive | inactive | – | – | – | inactive | –
8 | CN(C)CCOC(c1ccc(Cl)cc1)c1ccccn1 (stereo not given) | inactive | inactive | inactive | inactive | inactive | inactive | inactive | inactive | inactive | – | inactive | inactive | inactive | inactive | inactive | inactive | – | –
9 | C=C[Si](OC)(OC)OC | inactive | inactive | inactive | inactive | inactive | inactive | inactive | inactive | inactive | inactive | inactive | inactive | inactive | inactive | – | – | inactive | inactive
10 | CC(=O)OC(C)(C)C | inactive | inactive | inactive | inactive | inactive | inactive | inactive | inactive | inactive | inactive | inactive | inactive | inactive | inactive | – | – | inactive | inactive
11 | CO[Si](CCCNCCC[Si](OC)(OC)OC)(OC)OC | inactive | inactive | inactive | inactive | inactive | inactive | inactive | inactive | inactive | inactive | inactive | inactive | inactive | – | inactive | – | – | –
12 | O=C(O)C(O)[C@H](O)[C@@H](O)[C@H](O)[C@H](O)CO (stereo not given in full) | inactive | inactive | inactive | inactive | inactive | inactive | inactive | inactive | inactive | inactive | inactive | – | – | inactive | inactive | – | inactive | inactive
13 | CCC(C(=O)NC(N)=O)c1ccccc1 (stereo not given) | inactive | inactive | inactive | inactive | inactive | inactive | inactive | inactive | inactive | – | inactive | inactive | inactive | – | inactive | inactive | inactive | –
14 | CC(C)(O)C(=O)c1ccc(OCCO)cc1 | inactive | inactive | inactive | inactive | inactive | inactive | inactive | inactive | inactive | – | inactive | inactive | inactive | inactive | – | – | inactive | inactive
15 | C=CCOCC(O)CS(=O)(=O)O (stereo not given) | inactive | inactive | inactive | inactive | inactive | inactive | inactive | inactive | inactive | inactive | inactive | inactive | inactive | inactive | inactive | – | inactive | –
16 | CNc1ncnc2nc[nH]c12 | inactive | inactive | inactive | inactive | inactive | inactive | inactive | inactive | inactive | – | inactive | inactive | inactive | inactive | inactive | – | – | –
17 | C[C@H]1O[C@@H](n2cc(F)c(=O)[nH]c2=O)[C@H](O)[C@@H]1O | inactive | inactive | inactive | – | inactive | inactive | inactive | inactive | inactive | inactive | inactive | inactive | inactive | – | inactive | inactive | inactive | –
